Assay results: PubChem BioAssay (EPA / NIEHS)
Active and inactive are the calls of the source. How the source made its calls: active means hit-call score of the fitted dose curve at least 0.9, where 1 is the maximum; inactive means score below 0.9.

These compounds were tested on CD69, CD69 (gene 969) (assay: BSK_SAg_CD69: BioMAP Diversity Plus: SAg Assay for CD69 Biomarker Activity (AID 2283089)). Details: primary human HUVEC with PBMC; actives raise or lower the signal.
Protocol: BSK_SAg is a cell-based, multiplexed-readout assay that uses umbilical vein endothelium and peripheral blood mononuclear cells, a human vascular primary cell co-culture, with measurements taken at 24 hours after chemical dosing in a 96-well plate.BSK_SAg_CD69 is one of 10 assay component(s) measured or calculated from the BSK_SAg assay. It is designed to make measurements of enzyme-linked immunosorbent assay, a form of binding reporter, as detected with fluorescence intensity signals by Enzyme-linked immunosorbent assay technology.Data from the assay component BSK_SAg_CD69 was analyzed into 1 assay endpoint. This assay endpoint, BSK_SAg_CD69, was analyzed with bidirectional fitting relative to DMSO as the negative control and baseline of activity. Using a type of binding reporter, gain or loss-of-signal activity can be used to understand changes in the signaling as they relate to the gene CD69. Furthermore, this assay endpoint can be referred to as a primary readout, because this assay has produced multiple assay endpoints where this one serves a signaling function. To generalize the intended target to other relatable targets, this assay endpoint is annotated to the cytokine intended target family, where the subfamily is inflammatory factor.
The levels of cell surface (or secreted, indicated by the prefix "s") biomarker endpoints were measured by ELISA. Overt cytotoxicity to cells in confluent adherent cultures (all systems other than the BT system) was assessed by measuring total protein levels using sulforhodamine B (SRB) staining in parallel cultures at the time of biomarker measurements, indicated as SRB endpoints. For proliferation assays for adherent cell types, individual cell types are cultured at sub-confluence and relative cell numbers quantified by SRB staining at time points optimized for each system (48 h: 3C and CASM3C systems; 72 h: BT and HDF3CGF systems; 96 h: SAg system). SRB was performed by staining cells with 0.1% SRB after fixation with 10% TCA and reading wells at 560 nm.Viability and proliferation of PBMC (T cells) was quantified by Alamar Blue reduction for the SAg and BT systems. For PBMC viability (referred to as PBMC Cytotoxicity within the assay endpoint names), cells were plated (75,000/well in a 96-well plate) and then chemical samples added for 1 h before addition of activators, SEB and TSST-1 (20 ng/mL final concentration each). Cells were incubated for 90 h. Then, Alamar Blue (20 uL/well) (Invitrogen, Cat DAL1100) was added for 6 h, and the plates were read with a fluorescence microplate reader at 546/580 nm (excitation/emission). For PBMC proliferation, cells were plated and activated as above but incubated for only 16 h prior to addition of Alamar Blue. Plates were read after 6 h.
For `CCCCCCCCCCCCCCCCCC(=O)OCC(CC)CCCC` (stereo not given), the outcome was “inactive”.
With `CC(=O)Nc1ccccc1O` the outcome was “inactive”.
With `CCCCC/C=C/C=C/C=O` the AC50 was 30 µM (active).
`O=C(O)c1cn(-c2ccc(F)cc2)c2cc(N3CCNCC3)c(F)cc2c1=O` was tested, and the outcome was “inactive”.
With `CC1CCC(C(C)CS)CC1S` (stereo not given) the AC50 was 30.8 µM (active).
In the case of `CCCCCCCCC=O`, the outcome is reported as “inactive”.
In the case of `CCC(=O)OCc1ccccc1`, the outcome is reported as “inactive”.
In the case of `CCCCC(CC)COCCC#N` (stereo not given), the outcome is reported as “inactive”.
In the case of `C=CCOC(=O)CCC1CCCCC1`, the outcome is reported as “inactive”.
In the case of `O=P(c1ccccc1)(c1ccccc1)c1ccccc1`, the outcome is reported as “inactive”.
In the case of `CC1COc2ccccc2N1C(=O)C(Cl)Cl` (stereo not given), the AC50 is reported as 5.91 µM (active).
In the case of `CCn1c2ccccc2c2cc(N)ccc21`, the AC50 is reported as 4.02 µM (active).
In the case of `C#C[C@]1(O)CC[C@H]2[C@@H]3CCC4=Cc5oncc5C[C@]4(C)[C@H]3CC[C@@]21C`, the outcome is reported as “inactive”.
In the case of `Nc1cc([N+](=O)[O-])ccc1Cl`, the outcome is reported as “inactive”.
With `NCCNCCN` the outcome was “inactive”.
In the case of `C[C@H]1C[C@@H]2[C@H]([C@@H](O)C[C@@]3(C)[C@H]2CC[C@]3(O)C(=O)CO)[C@@]2(C)C=CC(=O)C=C12`, the outcome is reported as “inactive”.
In the case of `CCc1c(C)cc(N)c(CC)c1N`, the outcome is reported as “inactive”.
For `CC(C)Oc1ccccc1O`, the outcome was “inactive”.
In the case of `CC(=O)/C=C/C1=C(C)CCCC1(C)C`, the outcome is reported as “inactive”.
In the case of `Cc1ccc2n[nH]nc2c1`, the outcome is reported as “inactive”.
For `C=C[Si](OCC)(OCC)OCC`, the outcome was “inactive”.
`O=C1OC2(c3cc(Br)c(O)c(Br)c3Oc3c2cc(Br)c(O)c3Br)c2c(Cl)c(Cl)c(Cl)c(Cl)c21` was tested, and the AC50 was 6.39 µM (active).
For `O=C(O)c1cn(C2CC2)c2cc(N3CCNCC3)c(F)cc2c1=O`, the outcome was “inactive”.
In the case of `O=C(O)c1ccc([N+](=O)[O-])cc1`, the outcome is reported as “inactive”.
For `OC[C@H]1O[C@H](O[C@]2(CCl)O[C@H](CCl)[C@@H](O)[C@@H]2O)[C@H](O)[C@@H](O)[C@H]1Cl`, the outcome was “inactive”.
`CNC[C@H](O)c1cccc(O)c1` was tested, and the outcome was “inactive”.
`CC[Si](OC(C)=O)(OC(C)=O)OC(C)=O` was tested, and the outcome was “inactive”.
With `O=C=NC1CCC(CC2CCC(N=C=O)CC2)CC1` (stereo not given) the outcome was “inactive”.
With `CN(CCOc1ccc(CC2SC(=O)NC2=O)cc1)c1ccccn1` (stereo not given) the AC50 was 20 µM (active).
For `CC(C)c1ccc(C(C)C)cc1`, the outcome was “inactive”.
`Cc1ccc(O)c(C(C)(C)C)c1` was tested, and the AC50 was 30.9 µM (active).
`O=[N+]([O-])c1cc(C(F)(F)F)ccc1Cl` was tested, and the outcome was “inactive”.
With `CC(=O)OCCC(C)CC(C)(C)C` (stereo not given) the outcome was “inactive”.
With `C=C(C)C(=O)O[C@H]1C[C@@H]2CC[C@@]1(C)C2(C)C` the AC50 was 30.8 µM (active).
For `O=C(O)C[C@H](O)C[C@H](O)/C=C/c1c(C2CC2)nc2ccccc2c1-c1ccc(F)cc1`, the AC50 was 0.109 µM (active).
In the case of `N#Cc1ccc(CC(=NNC(=O)Nc2ccc(OC(F)(F)F)cc2)c2cccc(C(F)(F)F)c2)cc1`, the outcome is reported as “inactive”.
For `OC1OC[C@@H](O)[C@H](O)[C@H]1O` (stereo not given in full), the outcome was “inactive”.
`CC(=O)O[C@]1(C(C)=O)CC[C@H]2[C@@H]3C[C@H](C)C4=CC(=O)CC[C@]4(C)[C@H]3CC[C@@]21C` was tested, and the outcome was “inactive”.
For `CCCCCCCCCC=O`, the AC50 was 29.9 µM (active).
For `c1ccc2sc(SN(C3CCCCC3)C3CCCCC3)nc2c1`, the AC50 was 5.79 µM (active).
